# Experimental data from the supplement of paper PMC8728848.
# The entries come from a sample that favours the strongest signals as a whole.
# Legend:
# Test in all cases: glycan array binding signal (z-score within array); higher = stronger binding
# Details in all cases: glycan notation: IUPAC condensed, linker removed; mutation: I144G
# [1] = molecular target: Fuc(a1-2)Gal(b1-3)GalNAc(b1-3)Gal(a1-4)Gal(b1-4)Glc
# How it was run: (§1)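 From the Consortium for Functional Glycomics database, 3228 arrays were curated, keeping only those whose protein sequence was available. Binding is given as a within-array Z-score averaged across arrays sharing a protein sequence and across linkers. Negative Z-scores can be read as non-binding.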
# [2] = molecular target: Fuc(a1-2)Gal(b1-3)GlcNAc(b1-3)[Fuc(a1-2)Gal(b1-3)GlcNAc(b1-6)]GalNAc
# How it was run: as §1
# [3] = molecular target: Fuc(a1-2)Gal(b1-4)[Fuc(a1-3)]GlcNAc(b1-3)[Neu5Ac(a2-6)Gal(b1-4)GlcNAc(b1-6)]Gal(b1-4)Glc
# How it was run: as §1
# [4] = molecular target: Fuc(a1-2)[Gal(a1-3)]Gal(b1-4)GlcNAc(b1-6)GalNAc
# How it was run: as §1
# [5] = molecular target: Fuc(a1-2)[GalNAc(a1-3)]Gal
# How it was run: as §1
# [6] = molecular target: Fuc(a1-2)[GalNAc(a1-3)]Gal(b1-3)GlcNAc(b1-2)Man(a1-3)[Fuc(a1-2)[GalNAc(a1-3)]Gal(b1-3)GlcNAc(b1-2)Man(a1-6)]Man(b1-4)GlcNAc(b1-4)[Fuc(a1-6)]GlcNAc
# How it was run: as §1
# [7] = molecular target: Gal(a1-3)Gal(b1-4)GlcNAc(b1-2)Man(a1-3)[Gal(a1-3)Gal(b1-4)GlcNAc(b1-2)Man(a1-6)]Man(b1-4)GlcNAc(b1-4)GlcNAc
# How it was run: as §1
# [8] = molecular target: Gal(a1-4)Gal(b1-4)GlcNAc(b1-3)Gal(b1-4)Glc
# How it was run: as §1
# [9] = molecular target: Gal(b1-3)Gal(b1-4)GlcNAc
# How it was run: as §1
# [10] = molecular target: Gal(b1-3)GalNAc(b1-4)[Neu5Ac(a2-3)]Gal(b1-4)Glc
# How it was run: as §1
# [11] = molecular target: Gal(b1-4)GlcNAc(b1-3)Gal(b1-3)GalNAc
# How it was run: as §1
# [12] = molecular target: Gal3S(b1-3)GalNAc
# How it was run: as §1
# [13] = molecular target: GlcA3S(b1-3)Gal(b1-4)GlcNAc(b1-2)Man
# How it was run: as §1
# [14] = molecular target: GlcA3S(b1-3)Gal(b1-4)GlcNAc(b1-3)Gal(b1-4)Glc
# How it was run: as §1
# [15] = molecular target: GlcNAc(b1-2)Man(a1-3)[GlcNAc(b1-4)][GlcNAc(b1-2)Man(a1-6)]Man(b1-4)GlcNAc(b1-4)[Fuc(a1-6)]GlcNAc
# How it was run: as §1
# [16] = molecular target: GlcNAc(b1-3)Gal(b1-3)GalNAc
# How it was run: as §1
# [17] = molecular target: GlcNAc(b1-6)GalNAc
# How it was run: as §1
# [18] = molecular target: Neu5Ac(a2-3)Gal(b1-3)GalNAc
# How it was run: as §1
# [19] = molecular target: Neu5Ac(a2-3)Gal(b1-3)GalNAc(b1-3)Gal(a1-4)Gal(b1-4)Glc
# How it was run: as §1
# [20] = molecular target: Neu5Ac(a2-3)Gal(b1-3)GalNAc(b1-4)[Neu5Ac(a2-3)]Gal(b1-4)Glc
# How it was run: as §1
# [21] = molecular target: Neu5Ac(a2-3)Gal(b1-3)GalNAc6S
# How it was run: as §1
# [22] = molecular target: Neu5Ac(a2-3)Gal(b1-3)[GlcNAc(b1-6)]GalNAc
# How it was run: as §1
# [23] = molecular target: Neu5Ac(a2-3)Gal(b1-4)GlcNAc(b1-2)Man(a1-3)[GlcNAc(b1-4)][Neu5Ac(a2-3)Gal(b1-4)GlcNAc(b1-2)Man(a1-6)]Man(b1-4)GlcNAc(b1-4)GlcNAc
# How it was run: as §1
# [24] = molecular target: Neu5Ac(a2-3)Gal(b1-4)GlcNAc(b1-2)[Neu5Ac(a2-3)Gal(b1-4)GlcNAc(b1-6)]Man(a1-6)[Neu5Ac(a2-3)Gal(b1-4)GlcNAc(b1-2)Man(a1-3)][GlcNAc(b1-4)]Man(b1-4)GlcNAc(b1-4)GlcNAc
# How it was run: as §1
# [25] = molecular target: Neu5Ac(a2-3)Gal(b1-4)GlcNAc(b1-3)Gal
# How it was run: as §1
# [26] = molecular target: Neu5Ac(a2-6)Gal(b1-4)GlcNAc(b1-2)Man(a1-3)[Neu5Ac(a2-6)Gal(b1-4)GlcNAc(b1-2)Man(a1-6)]Man(b1-4)GlcNAc(b1-4)GlcNAc
# How it was run: as §1
# [27] = molecular target: Neu5Ac(a2-6)Gal(b1-4)GlcNAc(b1-2)Man(a1-3)[Neu5Ac(a2-6)Gal(b1-4)GlcNAc(b1-2)Man(a1-6)]Man(b1-4)GlcNAc(b1-4)[Fuc(a1-6)]GlcNAc
# How it was run: as §1
# [28] = molecular target: Neu5Ac(a2-6)Gal(b1-4)GlcNAc(b1-3)Gal(b1-4)GlcNAc
# How it was run: as §1
# [29] = molecular target: Neu5Ac(a2-6)Gal(b1-4)GlcNAc(b1-3)Gal(b1-4)[Fuc(a1-3)]GlcNAc(b1-3)Gal(b1-4)[Fuc(a1-3)]GlcNAc
# How it was run: as §1
# [30] = molecular target: Neu5Ac(a2-8)Neu5Ac(a2-3)Gal(b1-3)GalNAc(b1-4)[Neu5Ac(a2-3)]Gal(b1-4)Glc
# How it was run: as §1
# [31] = molecular target: Neu5Ac9Ac(a2-3)Gal(b1-3)GlcNAc
# How it was run: as §1
# [32] = molecular target: Neu5Gc(a2-6)GalNAc
# How it was run: as §1
# [33] = molecular target: Neu5Gc(a2-8)Neu5Ac(a2-3)Gal(b1-4)GlcNAc
# How it was run: as §1
# [34] = molecular target: Neu5Gc(a2-8)Neu5Gc(a2-3)Gal(b1-4)GlcNAc
# How it was run: as §1
binder,measurement,setting,value
"rAAL-I144G (Agrocybe aegerita), Q6WY08 (protein) MQGVNIYNISAGTSVDLAAPVTTGDIVTFFSSALNLNAGAGNPNNTTLNLFAENGAYLLHIAFRLQENVIIFNSRQPDGPWLVEQRVSDVANQFAGIDGKAMVTVFDHGDKYQVVINEKTVIQYTKQISGLTLSLSYNATEETSGFSTVVEAVTYTGLALEHHHHHH",glycan array binding signal (z-score),[1],-0.112
same,glycan array binding signal (z-score),[2],-0.208
same,glycan array binding signal (z-score),[3],-0.075
same,glycan array binding signal (z-score),[4],-0.088
same,glycan array binding signal (z-score),[5],-0.166
same,glycan array binding signal (z-score),[6],-0.134
same,glycan array binding signal (z-score),[7],2.88
same,glycan array binding signal (z-score),[8],-0.026
same,glycan array binding signal (z-score),[9],-0.134
same,glycan array binding signal (z-score),[10],-0.191
same,glycan array binding signal (z-score),[11],-0.191
same,glycan array binding signal (z-score),[12],17.3
same,glycan array binding signal (z-score),[13],11.8
same,glycan array binding signal (z-score),[14],9.46
same,glycan array binding signal (z-score),[15],-0.15
same,glycan array binding signal (z-score),[16],-0.103
same,glycan array binding signal (z-score),[17],-0.16
same,glycan array binding signal (z-score),[18],1.67
same,glycan array binding signal (z-score),[19],1.35
same,glycan array binding signal (z-score),[20],1.33
same,glycan array binding signal (z-score),[21],4.09
same,glycan array binding signal (z-score),[22],1.74
same,glycan array binding signal (z-score),[23],1.63
same,glycan array binding signal (z-score),[24],-0.073
same,glycan array binding signal (z-score),[25],-0.059
same,glycan array binding signal (z-score),[26],-0.111
same,glycan array binding signal (z-score),[27],-0.049
same,glycan array binding signal (z-score),[28],-0.176
same,glycan array binding signal (z-score),[29],-0.095
same,glycan array binding signal (z-score),[30],1.99
same,glycan array binding signal (z-score),[31],-0.174
same,glycan array binding signal (z-score),[32],-0.086
same,glycan array binding signal (z-score),[33],-0.169
same,glycan array binding signal (z-score),[34],-0.122
